DT40 TDP1 CPT: qHTS for Inhibitors of human tyrosyl-DNA phosphodiesterase 1 (TDP1): qHTS in cells in presence of CPT. AID 686979, 2013. actives 12% (n = 420,000). Potency, µM (highest dose often 46.2 µM), for the others: top-dose activity change, negative = growth inhibition, most hits filed as inhibitors. chicken DT40 Tdp1-/-;hTDP1 cells + 20 nM CPT, ATP luminescence, 48 h; note: potency is the fitted concentration of half-maximal effect; nearly all actives have a fitted effect of over 55% in size
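Cell growth measured by CellTiter-Glo luminescence after a minimum 48 h, 37 C compound exposure with 20 nM CPT in Tdp1-knockout DT40 cells stably expressing hTDP1, seeded 400/well; qHTS titration format.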
IL1B secr inh: qHTS for Inhibitors of Inflammasome Signaling: IL-1-beta AlphaLISA Primary Screen; activity change, % at 57.5 µM; actives 4.7% (n = 360,000); AID 743279, 2014; THP-1 LPS/ATP IL-1B secretion, AlphaLISA, 16 h; active compounds read low; in the data active = activity change below about -50%; inconclusive = mostly about -30% to -49%
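Secreted IL-1B measured by AlphaLISA bead assay after 16 h compound exposure of THP-1 cells; compounds (final up to 57.5 uM) added 1 h before LPS (250 ng/mL) and ATP (1.25 mM) stimulation; lower signal means less secretion.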
LDHA inh: qHTS assay for inhibitors of human lactate dehydrogenase; purified LDHA, NADH/diaphorase-resazurin fluorescence; active compounds read low; actives 0.15% (n = 480,000); L-lactate dehydrogenase A chain (Homo sapiens), P00338; activity change, % (values are at about 110 or 230 µM); AID 1347041, 2019; in the data active = activity change below about -30%; inconclusive = mostly about -25% to -30%;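 note: plate controls were DMSO wells for no effect and wells without enzyme for full effect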
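Human LDH5 at 2 nM final in Tris HCl pH 7.4 with 0.06 mM NADH and 0.2 mM pyruvate, reacted 5 minutes at room temperature. Remaining NADH coupled via diaphorase/resazurin; resorufin fluorescence read at 0 and 20 minutes, normalized to enzyme-free and DMSO wells.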
Gal4-VP16 FLuc: VP16 counterscreen qHTS for inhibitors of ROR gamma transcriptional activity | actives 3.5% (n = 310,000) | AID 2546, 2010 | Potency, µM (top dose mostly 53.6 µM), for inactives: top-dose activity, negative = inhibition, most hits filed as inhibitors | Drosophila S2 Gal4-VP16 UAS-luciferase, luminescence, 20 h;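 note: Gal4-VP16 expression switched on by copper sulfate through the metallothionein promoter; potency is the fitted concentration of half-maximal effect; nearly all actives have a fitted effect of over 50% in size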
TDP1 cell noCPT: qHTS for Inhibitors of human tyrosyl-DNA phosphodiesterase 1 (TDP1): qHTS in cells in absence of CPT; DT40 Tdp1-/- hTDP1 cells, no CPT, ATP luminescence, 48 h; actives 15% (n = 420,000); Potency, µM (titrated, usually from 46.2 µM), without a hit: top-dose activity change, negative = growth inhibition, most hits filed as inhibitors; note: potency is the fitted concentration of half-maximal effect; nearly all actives have a fitted effect of over 55% in size
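Growth kinetics read by CellTiter-Glo luminescence after ≥48 hr at 37 °C. Cells: DT40 Tdp1-/- stably carrying human TDP1, 400 per well, compound exposure in the absence of CPT (DMSO vehicle).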
RORg inh: qHTS for inhibitors of ROR gamma transcriptional activity; actives 5.4% (n = 310,000); Potency, µM (doses to about 53.6 µM), for inactives: at the highest dose activity change, negative = inhibition, actives largely listed as inhibitors; AID 2551, 2010; Drosophila S2 Gal4-RORgamma UAS-luciferase reporter, 20 h; note: potency is the fitted concentration of half-maximal effect; nearly all actives have a fitted effect of over 60% in size
Target sequence (P51450 whole entry, looked up, the tested form may be a part): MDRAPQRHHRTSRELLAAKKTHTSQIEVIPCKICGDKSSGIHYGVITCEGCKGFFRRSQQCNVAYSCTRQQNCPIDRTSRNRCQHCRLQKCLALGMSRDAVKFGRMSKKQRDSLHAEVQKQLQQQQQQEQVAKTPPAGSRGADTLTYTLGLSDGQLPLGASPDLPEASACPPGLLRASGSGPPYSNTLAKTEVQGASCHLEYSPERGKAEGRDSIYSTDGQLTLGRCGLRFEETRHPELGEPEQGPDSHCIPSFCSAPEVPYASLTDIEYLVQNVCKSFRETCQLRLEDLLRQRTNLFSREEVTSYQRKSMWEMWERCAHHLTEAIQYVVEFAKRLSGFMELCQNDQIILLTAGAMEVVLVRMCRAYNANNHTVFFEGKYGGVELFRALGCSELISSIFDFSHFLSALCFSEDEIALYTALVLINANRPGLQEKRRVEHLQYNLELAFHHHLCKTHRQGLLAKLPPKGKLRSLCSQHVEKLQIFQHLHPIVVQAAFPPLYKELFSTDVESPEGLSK
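ROR gamma transcriptional activity was tracked as Gal4-UAS luciferase output in stably transfected Drosophila Schneider cells, with compound added 1 hr before 700 uM copper sulfate induction and a 20 hr ambient-temperature incubation.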
* hit, by the source's call; ? = inconclusive; nt = no result given; [ ] = another dose, or the depositor's remark. A selection: hits, their analogues and other compounds. The true share with any hit is near 18%. Unless noted, calls come from the whole dose curve; as a rule, active = well fitted curve in the direction sought with a large enough effect; inconclusive = small, poorly fitted or top-dose-only effect, or another doubt; inactive = no such curve, though single readings can be large; an effect the other way counts as inactive or inconclusive. Unless noted, % is set by controls: 0 for no effect and ±100 for the full control effect.

SMILES | DT40 TDP1 CPT | IL1B secr inh | LDHA inh | Gal4-VP16 FLuc | TDP1 cell noCPT | RORg inh
Cc1ccc(S(=O)(=O)Oc2ccccc2C2C3=C(CCCC3=O)OC3=C2C(=O)CCC3)cc1 | nt | nt | 7 | nt | nt | nt
O=S(=O)(NCc1ccccc1Cn1cccn1)c1ccc(Cl)c(C(F)(F)F)c1 | nt | nt | 1 | nt | nt | nt
COc1ccc(-c2nsc3c2NC(=O)CC3c2cc(OC)c3c(c2OC)OCO3)cc1 (configuration not stated) | nt | nt | 6 | nt | nt | nt
Cc1cc(NC(=O)Nc2ccc3c(ccn3C)c2)sn1 | ? | -100* | -6 | -6% | ? | ?
CCOc1cc2[nH]c(=S)n(Cc3ccc(C(=O)NCCCN4CCOCC4)cc3)c(=O)c2cc1OCC | ? | 0 | 0 | ? | 18µM* | ?
CCCn1nnc(NC(=S)NC(=O)Cc2ccccc2)n1 | ? | 90 | -1 | 1% | 23µM* | 0.25µM*
Cc1cc(Br)ccc1OCCOCCN1CCCC1 | ? | -12 | -18 | 0% | ? | -13%
CCCCN(CC(=O)NC(=O)NCc1ccccc1)c1ccccc1 | nt | nt | 8 | nt | nt | nt
C[C@H]1CN([C@@H](C)CO)S(=O)(=O)c2ccc(Br)cc2O[C@H]1CN(C)Cc1ccccc1 | ? | -9 | 3 | nt | ? | nt
Nc1nc(Cl)cc(N2CCC(c3nc(C4CC4)n[nH]3)CC2)n1 | nt | nt | 4 | nt | nt | nt
Cc1ccc(OCC(=O)Nc2cc(NC(=O)COc3ccc(C)cc3)cc(C(=O)O)c2)cc1 | -2% | 32 | -1 | -17% | 5% | -2%
COc1ccccc1/C=C/C=N/NC(=O)Cc1cccs1 | 9% | -26 | -8 | ? | ? | 10µM*
O=C(N/N=C/C(Cl)=C/c1ccccc1)c1cccs1 | nt | nt | -3 | nt | nt | nt
COc1ccc(C)cc1N1CC(C(=O)Nc2ncn[nH]2)CC1=O (configuration not stated) | nt | nt | 2 | nt | nt | nt
CCc1ccccc1-n1c(SCC(=O)N2CCCC2)nnc1-c1ccccn1 | ? | -10 | -5 | 1%[0.365 µM] | 20µM* | 8%
Cc1ccc(Cc2nc3ccccc3nc2SCC(=O)N2CCCCC2C)cc1 (configuration not stated) | 15µM* | nt | -3 | nt | 23µM* | nt
CN(c1ccc([N+](=O)[O-])cc1/C=N/NC(=O)COc1ccccc1)C1CCCCC1 | ? | -3 | 3 | -4% | 16µM* | 9%[10 µM]
S=c1[nH]nc(COc2cccc(Cl)c2)n1Cc1ccccc1 | -1% | 14 | -5 | ? | -21% | 1.4µM*
CCOC(=O)c1cc2ccccc2n1C1CCN(C)CC1 | ? | -11 | -11 | nt | 26µM* | nt
CCn1c(SCC(=O)N2CCCc3ccccc32)nc2c(c1=O)SC(C)C2 (configuration not stated) | 16µM* | 14 | -2 | 0% | ? | 26%
COc1cc(CNCCSc2nnnn2C)ccc1OCc1ccccc1C | 16µM* | nt | 1 | nt | ? | nt
CC1=CC(=C2C(=O)c3ccccc3C2=O)C=C(C)N1C | 14% | -25 | -13 | -4% | ? | -7%
O=[N+]([O-])c1ccc(/C=N/n2c(C3CCCCC3)n[nH]c2=S)cc1 | ? | -21 | -6 | ? | 16µM* | 1.4µM*
Cc1ccc(C)c(NC(=O)CCC(=O)N/N=C/c2cc([N+](=O)[O-])ccc2O)c1 | ? | 80 | 7 | ? | ? | 5.6µM*
CC(=O)c1ccc(S(=O)(=O)N2CCn3cccc3C2c2ccccc2F)cc1 (configuration not stated) | ? | nt | -10 | nt | -44% | nt
CC1Cc2cc(S(N)(=O)=O)ccc2N1CC(=O)Nc1cccc(Cl)c1Cl (configuration not stated) | nt | nt | -3 | nt | nt | nt
O=C1C=C(c2ccc3c(c2)OCO3)C[C@@H](c2ccc3c(c2)OCO3)C1 | -9% | 11 | 0 | nt | -23% | nt
CC(C)C[C@H]1CN([C@@H](CC(C)C)CN2CCC[C@H]2CN2C(=O)C(=O)NC[C@@H]2Cc2ccccc2)C(=O)C(=O)N1CCc1ccccc1 | 3% | 8 | 1 | nt | 4% | nt
